# Pf growth 48h: P. falciparum growth inhibition at 48 hours (one generation). P. falciparum luciferase growth in erythrocytes, 48 h. AID 504832. Potency, µM (top dose mostly 28.7 µM), for the others: at the highest dose activity change, negative = inhibition, actives largely listed as inhibitors. 5.9% of 310,000 active; further: on the % scale 0 is the no-effect control and ±100 the full control effect
#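 Compounds are pin-transferred into medium, infected erythrocytes (2% hematocrit, 0.1% parasitemia final) are added, and plates sit one parasite generation at 37 C in 5% CO2. Detection reagent is then added and luminescence measured.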
# AmpC no deterg: AmpC beta-lactamase inhibition without detergent; P00811; AmpC nitrocefin hydrolysis, absorbance 480 nm, 0.0001% Triton; Potency, µM (top dose mostly 57.1 µM), for inactives: top-dose activity change, negative = inhibition, hits mostly inhibitors; 0.52% of 330,000 active;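 further: plate controls were no compound for no effect and no enzyme for full effect; nearly all actives have a fitted effect of over 20% in size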
# Target sequence (P00811 whole entry, looked up): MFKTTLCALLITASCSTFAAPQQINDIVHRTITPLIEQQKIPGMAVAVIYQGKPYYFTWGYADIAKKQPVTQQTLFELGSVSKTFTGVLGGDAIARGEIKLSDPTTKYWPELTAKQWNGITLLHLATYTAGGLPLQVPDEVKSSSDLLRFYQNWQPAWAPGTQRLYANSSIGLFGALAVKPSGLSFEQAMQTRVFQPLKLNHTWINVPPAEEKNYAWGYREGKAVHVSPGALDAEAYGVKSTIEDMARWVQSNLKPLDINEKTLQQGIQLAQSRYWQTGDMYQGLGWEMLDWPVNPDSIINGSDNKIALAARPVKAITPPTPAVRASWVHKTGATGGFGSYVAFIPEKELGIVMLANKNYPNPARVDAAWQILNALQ
#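 AmpC (5.3 nM in the dispensed reagent) in 20 mM phosphate pH 7.0 with 0.01% (detergent screen) or 0.0001% Triton X-100 was preincubated with compounds for 15 min at room temperature. Nitrocefin was then added from an 800 uM solution, and hydrolysis was followed at 480 nm.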
# AmpC inh detg: blocks E. coli AmpC beta-lactamase in detergent assay; P00811; AmpC hydrolysis of nitrocefin, absorbance 480 nm, 0.01% Triton; Potency, µM (highest dose often 114 µM), for the others: at the highest dose activity change, negative = inhibition, hits mostly inhibitors; 0.041% of 370,000 active; AID 485294;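 further: 0% = no-compound wells and -100% = no-enzyme wells; nearly all actives have a fitted effect of over 25% in size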
#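 AmpC (5.3 nM in the dispensed reagent) in 20 mM phosphate pH 7.0 with 0.01% (detergent screen) or 0.0001% Triton X-100 was preincubated with compounds for 15 min at room temperature. Nitrocefin was then added from an 800 uM solution, and hydrolysis was followed at 480 nm.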
# Pf growth 96h: inhibits malaria parasite growth, 96 h; 6.9% of 320,000 active; P. falciparum luciferase reporter growth, 96 h; Potency, µM (top dose mostly 28.7 µM), inactives show top-dose activity change, negative = inhibition, usual class: inhibitors; further: on the % scale 0 is the no-effect control and ±100 the full control effect
#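 Infected RBCs, 2% Hct / 0.05% parasitemia final; luciferase-reporter P. falciparum; cpd 96 h, 37 C, 5% CO2; luciferase detection reagent; luminescence.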
# Sm TGR block: inhibitors of Schistosoma mansoni thioredoxin glutathione reductase; Q962Y6; purified TGR, DTNB reduction, TNB absorbance 405 nm; Potency, µM (top dose mostly 114 µM), for the others: top-dose activity change, negative = inhibition, most hits filed as inhibitors; 3% of 360,000 active; further: on the % scale 0 is the no-effect control and ±100 the full control effect; nearly all actives have a fitted effect of over 60% in size
#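 First, TGR (20 nM dispensed) and NADPH were mixed with compound. Second, a 15 min room-temperature incubation followed. Third, further NADPH and then DTNB were added to start the reaction. Finally, TNB absorbance was monitored kinetically.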
# SARS PLpro yeast: blocks SARS-CoV papain-like protease in a yeast assay. Potency, µM (top dose mostly 32.9 µM), for inactives: at the top dose activity, positive = growth rescue, usual class: activators. S. cerevisiae expressing SARS-CoV PLpro, growth rescue. 0.19% of 330,000 active; calls by dose curve; further: 0% is about no effect; nearly all actives have a fitted effect of over 55% in size
# Active calls of the source: *; ? = inconclusive; / = not tested or not shown. An excerpt weighted towards active compounds, which were near 12% of everything screened. Unless noted, the call rests on the fitted dose curve; in most records, active means well fitted curve in the direction sought with a large enough effect; inconclusive means small, poorly fitted or top-dose-only effect, or another doubt; inactive means no such curve, though single readings can be large; an effect the other way counts as inactive or inconclusive. Potency means the concentration at half of the fitted maximal effect.
SMILES,Pf growth 48h,AmpC no deterg,AmpC inh detg,Pf growth 96h,Sm TGR block,SARS PLpro yeast
CCc1ccccc1NC(=O)N[C@@H](C)C(=O)O,7%,-13%,?,9.3µM*,1%,3%
Cc1cc(C)c2nc(SCc3ccc([N+](=O)[O-])cc3)nc(C)c2c1,-23%,-13%,-2%,13µM*,-1%,3%
COc1cc(NC(=O)CCCC(=O)OCC(F)(F)C(F)F)nc(OC)n1,/,18%,-9%,11%,86%,9%
CSc1nc2ccc(Nc3nc(N4CCOCC4)nc(N4CCOCC4)n3)cc2s1,9.3µM*,-6%,5%,/,-1%,1%
COc1cc(-c2nnc(SCC(=O)N(Cc3ccccc3)C(C)(C)C)o2)cc(OC)c1OC,10µM*,123%,-18%,3.7µM*,1%,-10%
CNC(=S)N=Nc1c(O)[nH]c2ccc(C(C)C)cc12,?,-50%,-1%,6.6µM*,-6%,-4%
COCC(=O)N1CCC(Oc2ccc(C(=O)NC3Cc4ccccc4C3)cc2)CC1,18%,76%,-6%,10µM*,-24%,?
COc1ccc(OC)c(NC(=O)CN(Cc2ccc(F)cc2)C2CCCCC2)c1,4.7µM*,-21%,?,?,5%,-5%
O=C(N/N=C/c1ccoc1)c1ccccc1,0%,4%,-13%,?,-4%,-3%
COCCn1c(SCC(=O)N2CCCCCC2)nc2c([nH]c3ccccc32)c1=O,?,-20%,1%,?,-19%,0%
Cc1sc(NC(=O)/C=C/C(=O)O)c(C(N)=O)c1-c1ccc(C(C)(C)C)cc1,8.3µM*,-9%,3%,167%,-2%,7%
Clc1ccc(Cn2ncc3c(N4CCCC4)ncnc32)cc1,?,119%,0%,/,-5%,-8%
Cc1nn(C)c(C)c1-c1c(C#N)c(N)nc2c1CCCCCC2,?,-7%,-13%,?,11%,-2%
CCn1c(=O)cc(OCC(=O)O)c2ccccc21,5%,-6%,2%,0%,0%,2%
Cc1ccc(N(C)S(=O)(=O)c2nnc(NC(=O)c3ccco3)s2)cc1,17%,-32%,-1%,17%,?,1%
N#CC1(NC(=O)COc2ccc(S(=O)(=O)N3CCCC3)cc2[N+](=O)[O-])CCCCC1,?,60%,-9%,?,?,-1%
CCOC(=O)c1[nH]c2ccccc2c1NC(=S)Nc1ccccc1,76%,-42%,-5%,54%,-33%,-8%
Cc1ccc(-c2nc3ccccc3c(=O)n2-c2cccc(C)n2)cc1,-9%,58%,-2%,268%,1%,-2%
O=C(NNS(=O)(=O)c1cccc(Cl)c1)c1cc(-c2ccc(F)cc2)nc2ccccc12,-9%,13µM*,-9%,16%,1%,0%
COc1cc2c(cc1OC)CN(C(=O)CCN1C(=O)C3CCCCC3C1=O)CC2 (stereo not drawn),-5%,35%,0%,0%,11%,3%
COC1=C(Nc2ccc(OC)cc2)C(=O)c2ccccc2C1=O,2.3µM*,-22%,-8%,?,-1%,/
Cc1ccc(S(=O)(=O)N2CCC(=O)N(C(COCc3cccc(C)c3)Cc3ccccc3)CC2)cc1 (stereo not drawn),?,-5%,?,9.3µM*,-12%,-11%
CCOc1ccc(-c2nnc(SCC(=O)Nc3ccc(C)cc3Cl)o2)cc1,/,/,27%,/,18µM*,/
COc1ccc(N2CCN(S(=O)(=O)c3c(C)nc4scc(C)n4c3=O)CC2)cc1,?,59%,3%,2%,-10%,-3%
CCOC(=O)c1cc(CC)sc1NC(=O)C(c1ccccc1)c1ccccc1,?,-16%,1%,8.3µM*,13%,1%
